Holding throughout (assay): NCI-60 one-dose screen, 48 h (100 = growth as untreated, 0 = no growth, -100 = all killed)
Common to all, as to conditions: 10 µM

Test [1] has as its system SR leukemia.
Test [2] relates to RPMI-8226 leukemia.
Test [3] concerns OVCAR-8 ovarian.
Test [4] relates to OVCAR-5 ovarian.
Test [5] relates to OVCAR-4 ovarian.
Test [6] deals with SK-OV-3 ovarian.
Test [7] concerns IGROV1 ovarian.
Test [8] relates to OVCAR-3 ovarian.
Test [9] has as its system HS 578T breast.
Test [10] relates to NCI/ADR-RES ovarian.

Compounds without any hit were thinned out: in the full panel of roughly 83,000, 20% have a hit.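 Growth was measured after 48 h exposure to one concentration of compound in 96-well plates. Values under 10 count as active.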 A number with no mark means an inactive call. Active and inactive are the calls of the source.

Regarding `Cc1cccc(NC(=O)CSc2nc3ccc(F)cc3c(=O)n2-c2ccc(Cl)cc2)c1C`, the growth in test [1] is 61.9%; in test [2] it was 88.1%; in test [3] it was 32.5%; in test [4], 90.3%; in test [5], 67.7%; in test [6], 56.8%. Moreover, the growth in test [7] is 53%; in [8], 93.9%; in test [9], 25.7%; in [10] it was 56%.

In the case of `CCOC(=O)C1=C(N)N(c2ccccc2)C2=C(C(=O)CC(C)(C)C2)C1c1ccccc1OC` (stereo not given), the growth in test [1] was 95%; in test [2], 100%; in test [3] it was 108%; in test [4], 103%; in test [5] it was 102%; in [6], 98.2%. For the same compound, the growth was 96.9% in test [7], 112% in test [8], 106% in test [9] and 96.6% in test [10].

Consider `O=c1[nH]c2ccccc2cc1CSc1ccc(Nc2nccc(-c3ccc4c(c3)OCO4)n2)cc1`, for which the growth in test [1] is 81.7%; in [2], 81.3%; in test [3] it was 75%; in test [4], 98.3%; in test [5] it was 27%; in [6], 116%. The growth in [7] is 103%; in [8], 50.7%; in test [9], 41.3%; in test [10], 83.7%.

Turning to `CCCSc1nc(NC2CC2)c(C#N)c(-c2ccc(OC)cc2)n1`, the growth was 98.4% in test [1]; 96.6% in test [2]; 69.2% in test [3]; 105% in test [4]; 84.5% in [5]; 115% in test [6]. Moreover, the growth in test [7] was 108%; in test [8] it was 93.5%; in test [9], 105%; in test [10], 68.7%.

`COc1ccc(NC(=O)Cn2c(/C=C/c3ccc(N(C)C)cc3)nc3ccccc3c2=O)cc1`: the growth in test [1] was 72.5%; in test [2], 57.1%; in test [3], 21%; in test [4], 66.4%; in test [5], 58.7%; in test [6] it was 24.7%. Further, the growth is 47.2% in test [7], 26.9% in test [8], 65.7% in test [9] and 32.2% in [10].

On to `CC(=O)C1=C(C)NC(SCC(=O)Nc2ccc(S(=O)(=O)Nc3cc(C)on3)cc2)=NC1c1ccccc1` (stereo not given), for which the growth in test [1] was 94.1%; in test [2] it was 99.8%; in test [3], 107%; in test [4] it was 109%; in test [5], 100%; in test [6], 101%. The growth in test [7] was 114%; in [8], 107%; in test [9], 95.6%; in test [10], 103%.

In the case of `O=C(CNc1nc(-c2ccccc2)cs1)Nc1ccc(Cl)cc1[N+](=O)[O-]`, the growth in [1] is 7.61% (active); in test [2], 1.75% (active); in [3] it was 10.8%; in test [4], -52.2% (active); in test [5], 15.5%; in test [6] it was -6.03% (active). Further, the growth was 8.13% (active) in test [7], -31.9% (active) in test [8], -18.3% (active) in test [9] and -30.7% (active) in test [10].

Consider `CC(=O)c1cc(C(=O)N2c3ccccc3Sc3ccccc32)n2ccc(C)cc12`, for which the growth was 6.72% (active) in test [1]; 19.8% in [2]; 45.9% in test [3]; 66.8% in test [4]; 51.7% in test [5]; 99.8% in test [6]. For the same compound, the growth was 37.1% in test [7], 58% in test [8], 53.7% in test [9] and 18.4% in test [10].

For the compound `Cc1ccc2nc(-c3ccc(-c4nnc(SCC(=O)Nc5ccc(Br)cc5)o4)cc3)[nH]c2c1`, the growth in test [1] was 16.1%; in [2], 41.3%; in test [3], 20.4%; in [4], 92.4%; in test [5] it was 76.8%; in test [6], 72.1%. Besides, the growth in test [7] is 91.2%; in [8], 82.9%; in test [9] it was 70.8%; in test [10], 61.3%.

In the case of `O=C(N=Nc1c(O)[nH]c2ccc(Br)cc12)c1ccc2nc(-c3ccccc3)[nH]c2c1`, the growth was -5.76% (active) in [1]; -4.88% (active) in test [2]; -94.5% (active) in test [3]; -5.18% (active) in test [4]; -92.1% (active) in test [5]; -54.9% (active) in test [6]. Moreover, the growth in test [7] is -39% (active); in test [8], -69.7% (active); in test [9], -25.9% (active); in test [10], 76.7%.

With `CC(=O)Oc1ccccc1C(=O)Oc1ccc(C(=O)/C=C/c2ccncc2)cc1`, the growth in test [1] was 7.37% (active); in test [2] it was 13.6%; in [3], 30.8%; in test [4], 62.7%; in test [5] it was 59.9%; in test [6], 96.7%. The growth in test [7] is 22.3%; in [8], 19.5%; in test [9] it was 32.8%; in [10], 63.5%.

Turning to `CCCCSc1nc(Nc2ccc(/C(C)=N/NC(N)=S)cc2)c(C#N)c(-c2ccc(OC)cc2)n1`, the growth is 40.2% in test [1]; 67.8% in [2]; 11.8% in test [3]; 130% in [4]; -43.9% (active) in test [5]; 94.9% in test [6]. The growth in [7] is 68.4%; in test [8] it was -27.2% (active); in test [9], 20.3%; in test [10], 25.8%.

For `COc1ccc(/C=N/N=C(\C)c2ccc3c(c2)Nc2ccccc2S3)cc1O`, the growth in [1] was 32.6%; in test [2] it was 28.3%; in test [3], 62.8%; in test [4], 71.4%; in test [5] it was 41.7%; in test [6], 87.3%. The growth in test [7] was 70.1%; in test [8], 72.8%; in test [9] it was 73.7%; in test [10], 34.8%.

On to `Nc1nc(Nc2ccccc2)nn1Cc1c(Cl)cccc1Cl`, for which the growth in [1] was 25%; in [2], 27.1%; in test [3] it was 42.3%; in test [4] it was 46.6%; in [5] it was 39.7%; in [6] it was 51.3%. For the same compound, the growth is 11.2% in [7], 54.6% in test [8], 29.3% in test [9] and 10.6% in [10].

(Values after PubChem BioAssay (NCI).)
